ERG Ets-DNA blk: blocks human ERG Ets domain binding to DNA; P11308; fluorescence polarization, His-ERG Ets domain / labelled DNA; Potency, µM (highest dose often 76.9 µM), inactives show at the highest dose FP activity, negative = inhibition, actives largely listed as inhibitors; hit rate 0.028% among 370,000; active = well fitted inhibition curve with a large enough effect in the polarisation, with a control signal flat; inconclusive = small, poorly fitted or top-dose-only effect, or effect the other way, or a change in a side signal; inactive = no such curve, though single readings can be large or run the other way; the % refers to the polarisation;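 also: polarization taken with two DNA probes labelled with fluorescein and Texas red; potency is read from the fitted curve at half-maximal effect; % of control where 0% means no effect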
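His-tagged ERG Ets domain (1 uM in the protein solution; 300mM KCl, 50mM Tris-HCl, 1mM EDTA, 1mM DTT, pH 7.5) received compound, then a probe mix of 5 nM fluorescein-DNA and 100nM Texas-615-DNA. Fluorescence polarization was read for both dyes.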
TRb-SRC2 inh: inhibitors of human thyroid hormone receptor beta-SRC2 interaction. hit rate 0.065% among 280,000. P10828. TRbeta-SRC2 peptide binding, fluorescence polarization; receptor liganded with 1 µM T3. Potency, µM (doses to about 106 µM), without a hit: at the top dose activity change, negative = inhibition, usual class: inhibitors;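 also: potency is read from the fitted curve at half-maximal effect; plate controls were bound peptide for no effect and peptide without receptor for full effect; nearly all actives have a fitted effect of over 50% in size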
Target sequence (P10828 whole entry, looked up): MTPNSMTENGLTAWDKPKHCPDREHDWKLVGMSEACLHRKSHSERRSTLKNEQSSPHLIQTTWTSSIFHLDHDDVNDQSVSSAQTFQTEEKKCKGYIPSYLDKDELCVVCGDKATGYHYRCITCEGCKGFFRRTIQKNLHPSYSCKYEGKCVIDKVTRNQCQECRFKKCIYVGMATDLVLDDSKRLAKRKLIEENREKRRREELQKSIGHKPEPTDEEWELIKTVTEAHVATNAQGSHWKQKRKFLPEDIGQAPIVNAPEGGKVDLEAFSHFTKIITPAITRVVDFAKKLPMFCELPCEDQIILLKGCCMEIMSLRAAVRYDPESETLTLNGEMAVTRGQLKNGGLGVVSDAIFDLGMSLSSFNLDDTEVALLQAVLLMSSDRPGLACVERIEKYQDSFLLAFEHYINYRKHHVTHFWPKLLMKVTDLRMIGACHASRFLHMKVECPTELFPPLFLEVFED
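Fluorescence polarization of 20 nM Texas Red SRC2 peptide (20-aa NR interaction domain) bound to 0.6 uM human TRb ligand-binding domain, with 1 uM T3, after 5 hr at ambient temperature; inhibition seen as decreased polarization.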
CBFb-RUNX1 inh: inhibitors of human CBF-beta and RUNX1 interaction. AID 1477. Potency, µM (highest dose often 59.8 µM), for inactives: top-dose activity, negative = inhibition, most hits filed as inhibitors. AlphaScreen CBFb-His/RUNX1-biotin binding, biochemical. 230,000 tested, under 10 active; also: % of control where 0% means no effect
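AlphaScreen proximity signal reports loss of binding between His-tagged CBF-beta and biotin-labelled RUNX1, each at 30 nM. Proteins are pre-associated for 20 minutes, compounds added for 15 minutes, then beads for 90 minutes, all at ambient temperature.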
TexasRed fluor: Texas Red fluorescence interference in TRb-SRC2 counter-screen; TRb/SRC2 Texas Red total fluorescence interference; Potency, µM (top dose mostly 106 µM), without a hit: at the highest dose fluorescence change, negative = quenching; AID 1479; hit rate 0.29% among 280,000; active = well fitted curve in either direction with a large enough effect; inconclusive = small, poorly fitted or top-dose-only effect; also: potency is read from the fitted curve at half-maximal effect; % is scaled to controls: 0 for no effect and ±100 for the full control effect
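Human TRβ ligand-binding domain (0.6 uM) and Texas Red SRC2 peptide (20 nM) in Tris buffer with 1 uM T3 and 5% DMSO were incubated with pinned compound for 5 hr at ambient temperature. Total fluorescence was computed as S + 2P (555/632 nm).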
RGS12 GoLoco inh: RGS12 GoLoco-Gai1 interaction inhibition; Gai1:RGS12 GoLoco peptide FP, rhodamine, 10 min; Potency, µM (doses to about 61.6 µM), for the others: at the top dose activity, negative = inhibition, usual class: inhibitors; hit rate 0.44% among 230,000; active = well fitted inhibition curve with a large enough effect, not every such curve was filed as active; inactive = no such curve, though single readings can be large or run the other way; also: potency is read from the fitted curve at half-maximal effect; % is scaled to controls: 0 for no effect and ±100 for the full control effect; nearly all actives have a fitted effect of over 30% in size
An asterisk follows results filed as active; u = inconclusive; x = no result given; ! = a repeat was not active; [ ] = another dose, or the depositor's remark. This excerpt belongs to a sample that is enriched for hits. Unless noted, calls follow the shape of the dose curve; as a rule, active = well fitted curve in the direction sought with a large enough effect; inconclusive = small, poorly fitted or top-dose-only effect, or another doubt; inactive = no such curve, though single readings can be large; an effect the other way counts as inactive or inconclusive.

SMILES | ERG Ets-DNA blk | TRb-SRC2 inh | CBFb-RUNX1 inh | TexasRed fluor | RGS12 GoLoco inh
COc1ccc(OC)c(NC(=O)c2cc(S(=O)(=O)N3CCCCC3)c[nH]2)c1 | -9% | x | x | x | x
CCNc1ccccc(-c2ccc3ccccc3n2)c1=O | -3% | -1% | -1% | -3% | -4%
CN(C)c1ccc(/C=C/C=C2/SC(=S)N(c3ccccc3)C2=O)cc1 | u | u | x | 3.2µM*[fluorescent] | -7%
COc1ccc(C2CC(=O)c3cnc4c(-c5ccccc5)c(C)nn4c3C2)c(OC)c1 (centres undefined) | 0% | 1% | x | 1% | x
CCOc1ccccc1CNc1ccc(O)cc1 | u | 28µM* | u | u | -46%
CCn1c(Cc2ccccc2)nnc1SCC(=O)Nc1ccccc1O | -5% | 1% | 6% | 0% | 0%
CCc1ccc(CN2CCCC(C(=O)Nc3ccccc3-c3ccc(OC)cc3)C2)o1 (centres undefined) | 32µM* | x | x | x | x
Cc1cccc(-n2c(-c3ccccc3)cn3c4c(=O)[nH]c(=O)n(C)c4nc23)c1 | 7% | 4% | x | 2% | x
CCOC(=O)c1ccn(-c2nc(-c3cccc(OC)c3)cc(C(F)(F)F)n2)n1 | 12% | -10% | x | 0.0022µM*[quencher] | x
CN(N=O)C(=O)N[C@H]1C(O)C(O)C(CO)O[C@@H]1O (some centres undefined) | x | 6% | 7% | 1% | 20µM*
COC(=O)CC1Oc2ccc(Cl)cc2-n2cc(-c3ccc(C)cc3)nc21 (centres undefined) | -10% | -8% | x | 22µM*[quencher] | x
Cn1c(C(C#N)C2=C(Cl)C(=O)N(c3ccccc3)C2=O)nc2ccccc21 (centres undefined) | x | 45µM* | u | u | 14%
CC(C)CN1CCC(=O)N([C@H](CO)c2ccccc2)CC1 | 2% | x | x | x | x
COc1cccc2c1C(=O)c1c(O)c3c(c(O)c1C2=O)C[C@](O)(C(=O)CO)C[C@H]3O[C@@H]1C[C@H](N)[C@H](O)[C@H](C)O1 | x | 14µM* | -13%[21.7 µM] | 16µM*[fluorescent] | 2.2µM*
CC1CCC/C(=C\Nc2ccc(O)cc2)C1=O (centres undefined) | -10% | 28µM* | -18% | 13% | 28µM*
O=C1CCCC/C=C/CCCCCCCCCO1 | x | 6%[201 µM] | x | 0%[201 µM] | x
O=C(N/N=C/c1cccc(F)c1)c1cc(-c2ccco2)nc2ccccc12 | -1% | 27% | x | 32µM*[quencher] | 18%
CCOC(=O)c1c(NC(=O)Cc2coc3cc(C)cc(C)c23)sc2c1CCC2 | -1% | u | x | 0.025µM*[quencher] | x
O=C(Cn1cc2c(n1)CCCC2)NCc1ccccn1 | u | -4% | 10% | 3% | 16µM*
CC1=[N+](C)c2ccc3ccccc3c2C1(C)C | 99% | 32µM* | x | 4.5µM*[fluorescent] | 165%
CC(C)c1ccc(OCC(=O)N(c2ccccn2)C2CCCCC2)cc1 | 7% | -26%[53 µM] | -5% | 5.6µM*[quencher] | 4%
O=C(COC(=O)c1ccccc1NS(=O)(=O)c1cccs1)NC1CCCCC1 | -5% | -18%[53 µM] | -1% | 112µM*[quencher] | -11%
Brc1cccc(C2Nc3cccc4cccc(c34)N2)c1 | -6% | x | x | x | x
CCN1CCN(c2ncc3c(n2)CCN(CC(C)C)C3)CC1 | -2% | -2% | x | -1% | x
c1ccc2c(c1)Cc1ccccc1-2 | x | 0%[201 µM] | x | -3%[201 µM] | x
SMILES | ERG Ets-DNA blk | TRb-SRC2 inh | CBFb-RUNX1 inh | TexasRed fluor | RGS12 GoLoco inh
C[N+]1(CC#CC(O)(c2ccccc2)c2ccccc2)CCCC1 | 1% | 0% | 0% | 2% | -40%
CC(C)(C)OC(=O)N1CCC(c2c(C(=O)NCc3ccco3)cnn2-c2ccccc2)CC1 | 6% | 5% | x | -7% | x
Cn1c(=O)c2c(-c3ccc(Br)cc3)n(Cc3ccc(F)cc3)cc2n(C)c1=O | 7% | -5% | x | -2% | x
O=C1OC2(c3ccc(O)cc3Oc3cc(O)ccc32)c2ccccc21 | x | -19% | 5% | -13% | 0.79µM*
CS(=O)(=O)N1CCc2cc(S(=O)(=O)NCCNS(=O)(=O)c3ccc4c(c3)CCN4S(C)(=O)=O)ccc21 | -5% | -1% | 3% | -1% | 7%
Nc1ccc2c3c(cccc13)C(=O)N(c1ccccc1)C2=O | 25µM* | -3% | -3% | 10% | -23%
O=C1OC2(c3ccccc31)c1cc(I)c(O)c(I)c1Oc1c2cc(I)c(O)c1I | x | u | x | 40µM*[fluorescent] | x
Cc1[nH]c2ccccc2c1C(=O)CCl | -4% | 4%[53 µM] | 6% | -2%[53 µM] | 33%
O=C1COc2cc(S(=O)(=O)CCC(=O)N3CCN(c4cccc(Cl)c4)CC3)c(Cl)cc2N1 | 2% | 1% | x | -29% | x
COc1ccc(N=Cc2c(O)cc(C)oc2=O)cc1 | -5% | -17% | -9% | 0% | 30%
O=C(COCc1cc(-c2ccc3c(c2)OCO3)on1)Nc1cc(Cl)ccc1O | 5% | 3% | x | 4% | x
O=S(=O)(O)c1cc(O)c2c(O)c(N=Nc3cccc4ccccc34)c(S(=O)(=O)O)cc2c1 | x | x | x | x | 44%[14.2 µM]
CN(C)C(CNC(=O)/C=C/c1cccc(Cl)c1)c1ccccc1 (centres undefined) | 40µM* | -5% | -1% | -4% | 2%
Cc1ccc(NC(=O)/C(C#N)=C(\N)C(Cl)(Cl)Cl)nc1 | u | -1% | -5% | 2% | 3.5µM*
CCOC(=O)c1c(C)oc2c1C(=O)c1ccccc1C2=O | 2% | 8% | -11% | -4% | 8%
c1ccc2c(c1)ccc1c3ccccc3ccc21 | x | 5%[201 µM] | x | 1%[201 µM] | x
CC(C)COCC(CN(Cc1ccccc1)c1ccccc1)N1CCCC1 (centres undefined) | 3% | -2% | -9% | 0% | 11µM*!
CC(=O)c1ccc(NC(=O)CSc2nc(N)c3cc4c(nc3n2)CCCC4)cc1 | -1% | -22% | -1% | 89µM*[quencher] | 56%
CCCCn1c(/C=C/c2ccco2)nc2ccccc21 | 12% | -5% | -3% | 11% | 184%
Cc1ccc(NC2=C(Cl)C(=O)c3ccccc3C2=O)cc1 | x | -1% | -2% | -1% | x
CC(NC(=O)c1c(O)nc2ccccn2c1=O)c1ccccc1 (centres undefined) | 8% | -7% | x | 18µM*[quencher] | x
Clc1ccc(OCCNCCc2ccccc2)cc1 | -11% | x | x | x | x
CC(C)c1nc2scc(-c3ccc(Cl)cc3)c2c(=O)n1N | -13% | 13% | 17% | -2% | 6%

Assay outcomes as filed in PubChem BioAssay.
